Compound activity: PubChem, several laboratories
ERa SRC1 inh: ER-alpha (human) coactivator binding inhibition; P03372; TR-FRET ER-alpha LBD / SRC-1 peptide, estradiol-bound; inhibition, % at 25.6 µM; 1.7% of 86,000 active; AID 629; in the data active means inhibition above about 50%;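 further: 0% = receptor plus peptide control and 100% = peptide only without receptor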
MT1-MMP txn act: activates MT1-MMP transcription; HT1080 MT1-MMP promoter luciferase reporter, luminescence, overnight; hits give high values; activation factor at 10 µM; 0.16% of 86,000 active; AID 750;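 active means activation factor of at least 2 for MT1-MMP transcription at 10 µM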
Smad3 inh: blocks human Smad3 binding to FoxH1 peptide; P84022; TR-FRET Smad3/Dy647-FoxH1 peptide binding, europium anti-His; inhibition, % at 25 µM; 0.29% of 88,000 active;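 active means compounds that reduce the energy-transfer binding signal between the protein and its labelled peptide by more than half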;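 further: 0% = Smad3 plus labelled peptide maximal FRET and 100% = peptide-only background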
Target sequence (P84022 whole entry, looked up): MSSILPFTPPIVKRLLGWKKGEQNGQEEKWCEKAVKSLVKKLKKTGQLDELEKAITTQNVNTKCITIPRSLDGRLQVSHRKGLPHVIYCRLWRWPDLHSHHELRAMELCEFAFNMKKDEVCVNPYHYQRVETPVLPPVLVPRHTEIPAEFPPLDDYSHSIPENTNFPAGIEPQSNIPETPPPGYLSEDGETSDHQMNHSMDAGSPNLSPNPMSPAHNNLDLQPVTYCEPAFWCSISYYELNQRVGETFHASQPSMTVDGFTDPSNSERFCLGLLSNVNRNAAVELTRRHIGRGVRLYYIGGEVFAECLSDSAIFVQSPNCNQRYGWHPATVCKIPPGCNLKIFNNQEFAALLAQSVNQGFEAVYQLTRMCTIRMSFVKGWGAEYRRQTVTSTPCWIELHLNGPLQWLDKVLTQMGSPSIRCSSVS
ERa coact pot: ER-alpha (human) coactivator binding potentiation | 1.3% of 86,000 active | TR-FRET ERalpha-LBD/SRC-Cy5 coactivator binding, 2 h; 100 = basal binding, no effect | AID 639 | P03372 | coactivator binding (% of control), % at 25.6 µM; in the data active means activity above about 200%;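 further: binding measured in presence of low estradiol as agonist stimulus; 0% = peptide alone without receptor and 100% = receptor with peptide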
MMP13 inh: inhibitors of human MMP13. P45452. MMP-13 fTHP FRET cleavage, Mca fluorescence. inhibition, % at 4 µM. AID 570. 0.07% of 65,000 active;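 active means inhibition above the mean of compound-free control plate wells plus 3 SD, cut at about 14% in these data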;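 further: 0% = DMSO wells and 100% = wells with reference MMP-13 inhibitor after basal subtraction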
ERb coact inh: ER-beta (human) coactivator binding inhibition; Q92731; TR-FRET ER-beta LBD / SRC1-Cy5 peptide binding; receptor agonist-loaded with 1 µM estradiol; inhibition, % at 25.6 µM; 1.3% of 86,000 active; AID 633;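 active means compounds whose percent inhibition of the receptor-coactivator binding signal exceeds about 50% in the single-dose screen, limit read from the data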;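 further: 0% = receptor plus peptide wells without compound and 100% = peptide-only wells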
An asterisk follows results filed as active; i = inactive; . = no result given; [ ] = dose if it differs, or a comment. This is a sample that favours compounds with a hit; in the whole collection about 3.5% have one here.

SMILES | ERa SRC1 inh | MT1-MMP txn act | Smad3 inh | ERa coact pot | MMP13 inh | ERb coact inh
C=CCOC(=O)/C(=C/c1ccco1)NC(=O)/C=C/c1ccccc1 | -8 | . | 1 | 107 | . | -9
Cc1cc(S(=O)(=O)N(Cc2ccc(F)cc2)CC2CCCO2)ccc1-n1cnnn1 (centres undefined) | -1 | 1.1 | 3 | 120 | 2 | 63*
CCOC(=O)c1[nH]c(C)c(CN(CCc2ccccc2)C(=O)CCC(=O)O)c1C | -10 | 1 | 4 | 104 | 1 | -8
c1ccc2sc(SCN(C3CCCCC3)C3CCCCC3)nc2c1 | . | . | 62* | . | . | .
CCOC(=O)Cc1csc(NC(=O)c2ccc(Br)s2)n1 | -2 | 1.2 | 2 | 117 | 4 | -2
COc1ccccc1-c1c(C)nn2c(NCCN3CCCC3)cc(C)nc12 | 1 | 1.1 | 16 | 106 | 1 | -2
Cc1nn(-c2ccc(Cl)cc2)c2sc(C(=O)N3CCN(c4ccccn4)CC3)cc12 | 14 | 0.9 | -1 | 452* | 4 | 4
COC(=O)c1cc(Cl)c(N)cc1OC | -10 | 1.2 | 7 | 106 | 4 | -2
CN(C)c1ccc(C=Nc2ccccc2)cc1 | -4 | 1.2 | 17 | 104 | . | 3
c1ccc2c(-c3nc(-c4ccncc4)no3)cccc2c1 | 34 | 1.5 | -15 | 89 | -20 | 27
Cc1ccc(C2C(C#N)=C(N)Oc3c2sc2ccccc32)o1 (centres undefined) | 70*[fluorescence artefact?] | 0.6 | 8 | 74 | -6 | 70*[fluorescence artefact?]
C(=N\Nc1ccccn1)/c1cccnc1 | . | . | -4 | . | . | .
Cc1cccc(-c2noc(Cc3ccccc3)n2)c1 | . | 1.5 | . | . | 4 | .
N#C/C(=C(/O)CN1C(=O)c2ccccc2C1=O)c1nc2ccccc2[nH]1 | -4 | 1.1 | 14 | 103 | 5 | -5
CN(C)Cc1cc(O)c(O)c(CN(C)C)c1 | . | . | 54* | . | . | .
COc1cc(NC(=O)C2CCCN2C(=O)C2CCC(C)CC2)cc(OC)c1OC (centres undefined) | . | 1.1 | . | . | 0 | .
COC(=O)c1ccc(CSc2nc3ccc(Cl)cc3[nH]2)o1 | 2 | . | 5 | 114 | . | -3
CCCOP(=O)(OCCC)C1(Nc2ccc(C)cc2)CCCCC1 | 20 | 1 | -5 | 104 | . | -5
COc1ccc(N2CCN(C(=O)CSc3nnc(-c4ccc5[nH]c(C)c(C)c5c4)o3)CC2)cc1 | 10 | 1 | -5 | 101 | 0 | 4
COCc1nnc(NC(=O)c2ccc(NC(=O)C(C)C)cc2)s1 | . | 1.2 | . | . | 15* | .
CC(=O)c1c(C(C)=O)c(C)n(-c2ccc(C(=O)O)cc2)c1C | 5 | 1.1 | -2 | 106 | 0 | 20
Nc1ccn([C@@H]2O[C@H](CO)[C@@H](O)[C@@H]2O)c(=O)n1 | . | 0.8 | . | . | . | .
Cc1ccc(OCc2ccoc2C(=O)O)cc1C | 62* | . | 16 | 32 | 5 | 66*
CC(C)C1N=C(c2ccc3c(c2)OCO3)CC(c2ccccc2O)N1 (centres undefined) | -5 | 2* | 4 | 111 | . | -5
Cn1nnnc1SCC1=C(C(=O)O)N2C(=O)[C@@H](NC(=O)[C@H](O)c3ccccc3)[C@H]2SC1 | . | . | . | . | -11 | .
SMILES | ERa SRC1 inh | MT1-MMP txn act | Smad3 inh | ERa coact pot | MMP13 inh | ERb coact inh
CCOc1cccc(-c2nnc3sc(-c4cc(OC)c(OC)c(OC)c4)nn23)c1 | 73* | 1.1 | -30 | 161 | -10 | 46
CCn1c(=N)c(C(N)=O)cc2c(=O)n3cccc(C)c3nc21 | 50* | 1.2 | 1 | 65 | i | 37
CCC(Sc1nc2cc(OC)c(OC)cc2c2nc(C)nn12)C(=O)NCc1ccco1 (centres undefined) | 50*[fluorescence artefact?] | 1.1 | -5 | 132 | 1 | 47
Cc1cc(C)cc(OCC(=O)Nc2nonc2NC(=O)COc2cc(C)cc(C)c2)c1 | 82*[fluorescence artefact?] | 1.2 | -1 | 38 | -4 | 38
C=CCn1cnc2c(c1=O)c1nc3ccccc3nc1n2/N=C/c1cccc(OC)c1OC | 85*[fluorescence artefact?] | 1.1 | 5 | 66 | 0 | -1
O=C(O)C(O)c1ccco1 (centres undefined) | 54* | 1.3 | 21 | 132 | 0 | 58*[fluorescence artefact?]
COc1ccc(-c2cn3ccc4ccccc4c3n2)cc1 | -9 | 2.5* | -5 | 95 | . | -4
CCOC(=O)/C(=N\Nc1ccccc1)c1csc(Nc2ccc(C)cc2)n1 | 10 | 1.2 | 16 | 83 | . | 15
N#Cc1cc2c(=O)n3ccccc3nc2n(CCCn2ccnc2)c1=N | 35 | 1.1 | 4 | 61 | -168 | 56*
CCC1(C)Cc2c(sc3c2c(=O)n(C)c2nnc(SCc4ccc5c(c4)OCO5)n32)CO1 (centres undefined) | 87*[fluorescence artefact?] | 1.3 | 6 | 125 | -1 | 69*[fluorescence artefact?]
COc1ccc(-c2nc3ccccc3o2)cc1NC(=O)c1ccc(Br)o1 | 20 | 1.2 | -32 | 257*[fluorescence artefact?] | -4 | 1
Cc1ccc(-n2[nH]c(C)c(C=Nc3ccc(C)cn3)c2=O)cc1 | -30 | 0.9 | -1 | 105 | -2 | -29
O=S(=O)(c1ccc(Cl)cc1Br)N1CCCCC1 | -6 | 1.1 | 7 | 106 | 2 | -10
COc1cccc(-c2nnc3sc(-c4cccs4)nn23)c1 | 17 | 1.8 | -89 | 251* | -3 | 8
CC1Cc2ccccc2N1C(=O)CSc1nnc(NC(=O)Cc2cccs2)s1 (centres undefined) | 62* | 1.1 | 11 | 56 | 0 | 47
S[C@@H]1CCCN(Cc2ccccc2)C1 | . | . | 56* | . | . | .
COc1ccc(OC)c(/C=c2\sc3nc(-c4cccs4)nn3c2=O)c1 | 39 | 1.2 | -5 | 74 | 1 | 18
C[N+]1(CCN2C(=O)C3CC=C(Cl)CC3C2=O)CCOCC1 (centres undefined) | . | 1.1 | . | . | 0 | .
O=C(Nc1ccc(Cl)cc1)c1ccncc1 | -4 | . | 3 | 108 | . | -8
COc1ccc(NC(=O)CN(c2ccccc2)S(=O)(=O)N(C)C)cc1OC | 63*[fluorescence artefact?] | 1.1 | -8 | 69 | -1 | 57*
COc1cccc2sc(N3CCN(c4nc5ccccc5s4)CC3)nc12 | 49 | 1 | 4 | 236* | 4 | 30
CN1C(=O)CC(C(=O)O)SC1=Nc1cc(Cl)c(O)c(Cl)c1 (centres undefined) | 43 | 1.2 | 8 | 43 | . | 54*
O=C(Cc1cnn(-c2ccccc2)c1)c1ccc(O)c(O)c1O | 78*[fluorescence artefact?] | 1.7 | -7 | 56 | . | 85*[fluorescence artefact?]
Cn1c(SCC(=O)N2CCN(c3ccccc3)CC2)nnc1-c1ccco1 | 11 | 1.1 | 12 | 105 | . | 6
O=C(c1cn(-c2ccccc2)nc1-c1ccncc1)n1nnc2ccccc21 | 33 | 1.2 | 11 | 216* | -6 | 26
Cn1c(=O)c2c(ncn2CN2CCN(Cn3cnc4c3c(=O)n(C)c(=O)n4C)CC2)n(C)c1=O | . | . | 98* | . | . | .
